Several values for one entry are separate records, joined by “and”; a condition that tells them apart may be missing. Equal entries are not always repeated. Records with an inconclusive call do not appear. Activity calls are given as the source filed them. Calls come from the whole dose curve; as a rule, active = well fitted curve in the direction sought with a large enough effect in the repeat runs; inconclusive = weak or mixed curves; inactive = no such curve, though single readings can be large; an effect the other way counts as inactive or inconclusive.
What was measured:
[1] = qHTS assay to identify small molecule antagonists of the retinoic acid receptor (RAR) signaling pathway (AID 1159552; note: nearly all actives have a fitted effect of over 50% in size)
In short: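 Using a RARE-driven luciferase construct in C3RL4 cells, retinol at 1 uM final provided the agonist stimulus while compounds were co-applied. After 6 hours at 37 C, luminescence was recorded to flag inhibitors of retinol signaling.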

[2] = qHTS assay to identify small molecule agonists of the RXR signaling pathway - cell viability counter screen (AID 1159529); note: nearly all actives have a fitted effect of over 50% in size
In short: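 Viability read-out for the RXR-alpha agonist qHTS: luminescent CellTiter-Glo signal after 30 min at RT. HEK 293T bla reporter cells, 2% charcoal-stripped FBS, 16 hr compound incubation; tetraoctyl ammonium bromide as cytotoxic control.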

[3] = qHTS assay to identify small molecule antagonists of the retinoid acid receptor (RAR) signaling pathway - cell viability counter screen (AID 1159551); note: nearly all actives have a fitted effect of over 35% in size
In short: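 Viability of C3RL4 cells is quantified from ATP by luminescence after 6 h treatment at 37 C with compounds and 1 uM retinol.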

[4] = qHTS assay to identify small molecule agonists of the retinoic acid receptor (RAR) signaling pathway (AID 1159553); details: C3RL4 RARE luciferase reporter, agonist, 6 h; activation: at 73.3 µM (top of the series) unless noted
In short: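 Compounds dissolved in DMSO were pinned onto C3RL4 cells seeded the previous day, and plates were held 6 hr at 37 C. RARE-driven luciferase output was then read by luminescence.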

Measured: Potency
Potency is the fitted concentration of half-maximal effect.

OCC(F)(F)F
inactive: [1]

NC(=O)c1cccc([N+](=O)[O-])c1
inactive: [1]

O=C(/C=C/c1ccc(O)c(O)c1)O[C@@H](C(=O)O)[C@@H](OC(=O)/C=C/c1ccc(O)c(O)c1)C(=O)O
inactive: [2] | [3] | [1] | [4]

O=C(Oc1ccccc1)Oc1ccccc1
inactive: [2] | [3] | [1] | [4]

CCOC(=O)c1ccc(C2CCC(NC[C@H](O)COc3ccc(O)c(NS(C)(=O)=O)c3)CC2)cc1 (stereo partly drawn)
inactive: [3] | [4]
active: [2] 10.1 µM | [1] 56.4 µM

O=c1[nH]c(=O)n([C@H]2C[C@H](O)[C@@H](CO)O2)cc1F
inactive: [2] | [3] | [1] | [4]

COc1cc(C)ccc1O
inactive: [2] | [3] | [1] | [4]

CCC(CC)(CC(=O)Nc1cccc(/C=C/c2nc(C3CCC3)cs2)c1)C(=O)O
inactive: [2] | [3] | [1]

C#Cc1ccc(-c2ccccc2F)cc1
inactive: [2] | [3] | [1] | [4]

Nc1ccc(Oc2ccc(Cl)cc2)cc1
inactive: [2] | [3] | [1]

O=c1oc2cc(O)ccc2c2oc3cc(O)ccc3c12
inactive: [2] | [3] | [1]
active: [4] 52.2 µM

O=C(/C=C/c1ccccc1)OC/C=C/c1ccccc1
inactive: [2] | [3] | [1]

Cc1cc(-c2ccc(N=Nc3cc(S(=O)(=O)O)c4ccccc4c3N)c(C)c2)ccc1N=Nc1cc(S(=O)(=O)O)c2ccccc2c1N
inactive: [2] | [3] | [1] | [4]

CCCCCC/C=C\CCCCCCCC(=O)O
inactive: [2] | [3] | [1] | [4]

C#CC1(O)CC[C@H]2[C@@H]3CCC4=CCCC[C@@H]4[C@H]3CC[C@@]21C (stereo partly drawn)
active: [2] 24.5 µM and 21.3 µM | [3] 54.5 µM and 26.6 µM | [1] 48.6 µM and 23.7 µM
inactive: [4]

O=C1OC2(c3ccc(O)cc3Oc3cc(O)ccc32)c2ccc(N=C=S)cc21
inactive: [2] | [3] | [1] | [4]

O=C(O)c1cc(=O)c2ccccc2o1
inactive: [2] | [3] | [1] | [4]

C=C(CC)C(=O)c1ccc(OCC(=O)O)c(Cl)c1Cl
active: [1] 48.2 µM
inactive: [2] | [3]

Cc1c(C)c2c(c(C)c1OC(=O)c1cccnc1)CC[C@@](C)(CCC[C@H](C)CCC[C@H](C)CCCC(C)C)O2
inactive: [2] | [3] | [1] | [4]

Cc1c(F)c(N2CCNC(C)C2)cc2c1c(=O)c(C(=O)O)cn2C1CC1 (stereo not drawn)
inactive: [2] | [3] | [1] | [4]

OC/C=C/CO
inactive: [2] | [3] | [1] | [4]

Cc1cc(-n2nc3ccc(Cl)cc3n2)c(O)c(C(C)(C)C)c1
inactive: [2] | [3] | [1] | [4]

NC(=S)NC(N)=S
inactive: [2] | [3] | [1]

CC(=O)c1ccc(C(C)=O)cc1
inactive: [2] | [3] | [1] | [4]

CCCCCCCC
inactive: [2] | [3] | [1]

CCN(CCN)c1cccc(C)c1
inactive: [2] | [3] | [1] | [4]

COC(C)=O
inactive: [2] | [3] | [1] | [4]

CC(C)(c1cc(Br)c(OCC(Br)CBr)c(Br)c1)c1cc(Br)c(OCC(Br)CBr)c(Br)c1 (stereo not drawn)
inactive: [2] | [3] | [1] | [4]

CCCNCCC
inactive: [2] | [3] | [1] | [4]

CCCC(=O)OC(C)(C)Cc1ccccc1
inactive: [2] | [3] | [1] | [4]

Sc1nc2ccccc2s1
inactive: [2] | [3] | [1]

COc1ccc(-c2coc3cc(O)ccc3c2=O)cc1
active: [4] 0.486 µM
inactive: [2] | [3] | [1]

CCO[Si](OCC)(OCC)OCC
inactive: [2] | [3] | [1] | [4]

CN(C)c1ccc(C(=C2C=CC(=[N+](C)C)C=C2)c2ccc(N(C)C)cc2)cc1
active: [2] 13.7 µM and 19.5 µM and 19 µM | [3] 17.1 µM and 27.3 µM and 23.7 µM | [1] 7.66 µM and 2.17 µM and 3.76 µM

COc1ccc2c(c1)c(CC(=O)OC/C=C(\C)CC/C=C(\C)CCC=C(C)C)c(C)n2C(=O)c1ccc(Cl)cc1
inactive: [2] | [3] | [1] | [4]

COC(=O)c1ccccc1OC
inactive: [2] | [3] | [1] | [4]

CC(C)(C)C1CCC(=O)CC1
inactive: [2] | [3] | [1]

Cc1ccc(-c2ccccc2)cc1
inactive: [2] | [3] | [1] | [4]

O=C(O)Cc1ccc2c(c1)C(=O)c1ccccc1CO2
inactive: [2] | [3] | [1]

O=C(O)c1cc(O)c2ccccc2c1O
active: [2] 30.9 µM | [3] 61.1 µM | [1] 68.6 µM

Cc1ccc(C(C)C)cc2c(C)ccc1-2
inactive: [2] | [3] | [1] | [4]

CCC(=O)C(=O)CC
inactive: [2] | [3] | [1] | [4]

C=C(C)c1cccc(C(=C)C)c1
inactive: [2] | [3] | [1] | [4]

Cc1ccc(C(=O)O)cc1
inactive: [2] | [3] | [1] | [4]

CCCCCCC1CCCC(=O)O1 (stereo not drawn)
inactive: [2] | [3] | [1] | [4]

From PubChem BioAssay (Tox21)
